# In the library only some 19% were active in any assay of this set; here they are far more common.
# TDP1 cell CPT – growth inhibition of DT40 Tdp1-/-;hTDP1 cells with camptothecin (screen for TDP1 inhibitors); Potency, µM (highest dose often 46.2 µM), without a hit: top-dose activity change, negative = growth inhibition, usual class: inhibitors; chicken DT40 Tdp1-/-;hTDP1 cells + 20 nM CPT, ATP luminescence, 48 h; actives 12% (n = 420,000); AID 686979; further: potency means the concentration at half of the fitted maximal effect; nearly all actives have a fitted effect of over 55% in size
#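 Chicken DT40 Tdp1-/- cells stably complemented with human TDP1 were seeded at 400 cells/well in medium containing 20 nM camptothecin, exposed to pin-transferred compounds, and grown at 37 °C for at least 48 hr. Viability was read as ATP luminescence.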
# IL1B secr inh – inflammasome signaling inhibition, IL-1 beta readout; THP-1 LPS/ATP IL-1B secretion, AlphaLISA, 16 h; active compounds read low; activity change, % at 57.5 µM; actives 4.7% (n = 360,000); in the data active means activity change below about -50%; inconclusive means mostly about -30% to -49%
#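 Secreted IL-1B measured by AlphaLISA bead assay after 16 h compound exposure of THP-1 cells; compounds (final up to 57.5 uM) added 1 h before LPS (250 ng/mL) and ATP (1.25 mM) stimulation; lower signal means less secretion.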
# HT1080-NT tox – kills 2HG-producing HT-1080-NT fibrosarcoma cells. HT-1080-NT fibrosarcoma viability, CellTiter-Glo ATP luminescence, 48 h. Potency, µM (doses to about 46.1 µM), inactives show top-dose activity, negative = less viability, usual class: cytotoxic. actives 1.6% (n = 360,000);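 further: NT is the 2HG producing partner of a matched IDH1 knockdown line; potency means the concentration at half of the fitted maximal effect; 0% = DMSO-treated cells and -100% = media-only wells without cells; nearly all actives have a fitted effect of over 55% in size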
#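 Compounds were tested in concentration-response format on HT-1080-NT cells for 48 hours at 37 degrees C. Cell viability came from CellTiter-Glo luminescence; curves were classified by r2, response magnitude and activity.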
# TDP1 cell noCPT – qHTS for Inhibitors of human tyrosyl-DNA phosphodiesterase 1 (TDP1): qHTS in cells in absence of CPT; Potency, µM (highest dose often 46.2 µM), for inactives: top-dose activity change, negative = growth inhibition, usual class: inhibitors; DT40 Tdp1-/- hTDP1 cells, no CPT, ATP luminescence, 48 h; actives 15% (n = 420,000); further: potency means the concentration at half of the fitted maximal effect; nearly all actives have a fitted effect of over 55% in size
#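 Readout: luminescence from CellTiter-Glo after 30 min in the dark at RT. Cells: DT40 Tdp1-/- with stable hTDP1, 400/well. Exposure: compounds alone, ≥48 hr, 37 °C.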
# HT1080 IDH1KD tx – kills HT-1080 cells with IDH1 knockdown; actives 2% (n = 360,000); AID 686971; Potency, µM (series often up to 46.1 µM), for the others: at the top dose activity, negative = toxicity, hits mostly cytotoxic; HT-1080 IDH1 knockdown viability, ATP luminescence, 48 h;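 further: potency means the concentration at half of the fitted maximal effect; 0% = DMSO wells and -100% = cell-free medium wells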
#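 After a 2 h attachment period, IDH1KD HT-1080 cells took pin-transferred compound for 48 h at 37 °C; ATP-based luminescence after 10 min room-temperature reagent incubation reported viability.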
# * hit, by the source's call; ? = inconclusive; . = no result given; [ ] = remark or other dose. Unless noted, the call rests on the fitted dose curve; in most records, active means well fitted curve in the direction sought with a large enough effect; inconclusive means small, poorly fitted or top-dose-only effect, or another doubt; inactive means no such curve, though single readings can be large; an effect the other way counts as inactive or inconclusive. Unless noted, on the % scale 0 is the no-effect control and ±100 the full control effect.
SMILES,TDP1 cell CPT,IL1B secr inh,HT1080-NT tox,TDP1 cell noCPT,HT1080 IDH1KD tx
COC(=O)c1sccc1S(=O)(=O)NC(C)c1cnn(-c2ccc(OC)cc2)c1C (centres undefined),-29%,0,-5%,?,0%
CCOc1ccc(NC(=O)CC2C(=O)N(c3ccc(OC)cc3)C(=O)N2CCc2cccs2)cc1 (centres undefined),-22%,0,-6%,?,-10%
COC(=O)c1nn(-c2ccccc2)nc1-c1nn(-c2ccccc2)nc1C(=O)OC,?,-8,0%,16µM*,-4%
c1ccc(C[C@H]2CN=C(Nc3ccccc3)N2CC2CCCC2)cc1,10µM*,-70*,?,12µM*,?
COc1ccc(NC(=O)N2CCC(c3nc4ccccc4[nH]3)CC2)cc1,2%,0,-8%,2%,-8%
O=C(N1CCN(c2cccc(Cl)c2)CC1)C1(c2cccs2)CCOCC1,23µM*,?,2%,21µM*,0%
COc1ccccc1N1CCN(c2ccc(=O)n(CC(=O)Nc3cc(F)ccc3C)n2)CC1,15µM*,.,.,23µM*,.
CC(O)CNCCNCc1cccs1 (centres undefined),8%,40,9%,-1%,11%
COc1c(O[C@@H]2O[C@H](CO)[C@@H](O)[C@H](O)[C@H]2O)cc2c(c1OC)-c1ccc(SC)c(=O)cc1[C@@H](NC(C)=O)CC2,12%[21.1 µM],.,.,-1%[21.1 µM],.
CC1CN(Cc2cn(C)nc2-c2ccc(Oc3ccccc3)cc2)CCN1C (centres undefined),?,-64*,?,?,?
COc1ccc(C)cc1NC(=O)CN1CCN(c2ccc(F)cc2)CC1,21µM*,-12,-2%,23µM*,-1%
CCCc1cc(=O)[nH]c(SCC(=O)NN(c2ccccc2)c2ccccc2)n1,0%,24,-3%,?,-1%
O=C(NCC(c1cccs1)N1CCOCC1)c1cn(-c2ccccc2)nc1-c1ccccc1 (centres undefined),?,0,-2%,18µM*,0%
CCCCN(c1ccccc1)S(=O)(=O)c1cccc(C(=O)O)c1,3%,25,-4%,-5%,0%
COc1ccc(CNC(=O)C2CC(O)CN2C(=O)Nc2ccccc2)cc1 (centres undefined),2%,-3,0%,4%,0%
Cn1c(N)c(C(=O)COC(=O)CNS(=O)(=O)c2ccc(Cl)c(Cl)c2)c(=O)n(C)c1=O,-26%,30,13%,-25%,16%
CC(C)[C@@H](C(=O)NC1CCN(Cc2ccccc2)CC1)N1C(=O)N2CCc3c([nH]c4ccccc34)[C@@]2(C)C1=O,18µM*,?,-14%,13µM*,-23%
Cc1cccc(NC(=O)CSc2nc3c(oc4ccccc43)c(=O)n2-c2ccccc2)c1,?,0,-1%,?,2%
COc1ccc(OC)c(NC(=O)c2ccc3c(c2)c(C)c(C)n3Cc2ccc(F)cc2)c1,?,.,.,21µM*,.
CCOC(=O)/C=C1\Nc2ccccc2OC1=O,8.2µM*,5,4%,10µM*,11%
Cc1c(C(=O)C(=O)N2CC=C(c3ccccc3)CC2)c2ccccc2n1C,2.9µM*,33,2.6µM*,2.6µM*,2.3µM*
Cc1ccc(CN2CCC(CNC(=O)C3CCCN(c4ncnc5c4nc4n5CCCCC4)C3)CC2)cc1 (centres undefined),?,-66*,-7%,?,-4%
CN(C)CCN(Cc1ccccc1)c1nccc(N(C)C)c1C#N,-15%,-7,7%,-10%,-1%
COc1ccc(-n2c(=O)c(C)nc3cnc(Oc4ccccc4)nc32)cc1,-20%,.,.,?,.
Cc1ccc(CN=c2c([N+](=O)[O-])nn(-c3ccc(Cl)cc3)n2O)cc1,?,-8,2%,?,5%
COc1cccc(CN(C)CC(=O)Nc2sc3c(c2C#N)CCC3)c1OC,-19%,-3,11%,9%,8%
